Results on 51 compounds are retold here after PubChem BioAssay AID1117280 (The Scripps Research Institute Molecular Screening Center, 2014).

Out of some 1,100 compounds screened, fewer than 10 were called active.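 Rule for the calls: active = mean activation above a set limit taken from the earlier primary screen (cut at about 11% in these data); inactive = the rest.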 These entries were drawn from the full list.

The target of this assay is Transthyretin (Homo sapiens) (UniProt P02766). As to the kind of experiment: TTR transcription activators, retest, confirmation, cell-based, luminescence, SH-SY5Y, triplicate (AID 1117280).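 Note: 0% = DMSO-treated cells and 100% = recombinant Lucia luciferase without cells.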 The following applies: SHSY5Y TTR promoter Gaussia luciferase, at 16.7 µM, active compounds read high, 100% = purified Lucia enzyme wells, no cells.
For `Cc1cccc(C)c1NC(=O)CN1C(=O)C(C)Oc2ccccc21` (stereo unspecified), the activation was -0.02% (inactive). `Cc1cc(C)c(C#N)c(N2CCC(C(N)=O)CC2)n1`: the activation was -0.71% (inactive). Next, `COc1cc(N2C(=O)CC3(CCCC3)CC2=O)cc(OC)c1OC`: 0.03% (inactive). Next, `COc1ccc(C2c3ccc(O)cc3Oc3ncn(CCCO)c(=N)c32)cc1OC` (stereo unspecified): -0.83% (inactive). Next, `CCCCCc1ccc(-c2cn(Cc3ccc4ccccc4c3)nn2)cc1`: -0.98% (inactive); `Cc1c(NS(=O)(=O)c2ccc(NC3CCCC3)c([N+](=O)[O-])c2)c(=O)n(-c2ccccc2)n1C`: -1.51% (inactive); `O=C(Nc1ccccc1C(=O)N1CCCCCC1)c1ccccc1Cl`: 0.38% (inactive).

As to `O=C(NNC1=NCCC1)c1cccc(S(=O)(=O)N2CCCCC2)c1`, the activation is 0% (inactive). The value for `CC(C)NC(=O)c1ccc(Sc2ccccc2)c([N+](=O)[O-])c1` was -0.62% (inactive); that for `N=c1ccn(CC(=O)NC(N)=O)c2ccccc12` was 11.7% (active).

For `O=C(O)C1OC(C(=O)O)C2C1C(F)(F)C2(F)F` (stereo unspecified), the activation is 0.77% (inactive).

For `Cc1cccc(N2C(=O)CC(SC(N)=Nc3ccccc3)C2=O)c1` (stereo unspecified), the activation is -0.45% (inactive). Next, `C/C(CC(=O)Nc1ccc(N(C)C)cc1)=N\NC(=O)c1ccccc1F`: 0.83% (inactive); `O=C(NCCCNC(=O)c1ccccc1Cl)c1cnccn1`: -0.49% (inactive). Next, `Cc1nc(-c2ccc(Cl)cc2)sc1C(=O)NN`: 1.27% (inactive); `O=C(CS(=O)(=O)c1ccccc1)Nc1ccc(S(=O)(=O)Nc2ccccn2)cc1`: -0.26% (inactive); `CCOC(=O)c1cc(-c2ccc(Cl)s2)nc2c1c(C)nn2C`: 0.17% (inactive). The value for `CCOc1ccccc1NC(=O)COc1ccc(S(=O)(=O)N2CCCC2)cc1` was 1.24% (inactive); that for `Cc1cc(C)c2nc3nc(C)cc(C)c3c(N)c2c1` was 9.48% (inactive); that for `Cc1ccc(CN2CCCOCCS2(=O)=O)cc1` was 0.01% (inactive). Consider `Cn1cc(CN2CCCC(CO)C2)c(-c2ccc(Oc3ccccc3)cc2)n1` (stereo unspecified), for which the activation is 2.56% (inactive). In the case of `COc1cc(C(C)=O)ccc1OC(C)C(=O)Nc1ccc(S(=O)(=O)N2CCCC2)cc1` (stereo unspecified), the activation was 0.49% (inactive). Turning to `CCCCOCCCNC(=O)C[C@H]1C[C@@]2(C(=O)OC)C(=C[C@H](C(C)(C)C)O[C@@H]2C)N(CCc2ccc(OC)c(OC)c2)C1=O`, the activation is -0.4% (inactive). On to `Cc1c(C#N)c(NC(=O)c2ccccc2)n(Cc2ccccc2)c1C`, for which the activation was 0.46% (inactive). The value for `O=C(Nc1cccc(O)c1)c1ccc(C(=O)c2ccccc2)o1` was -1.44% (inactive); that for `O=C(O)Cn1c(Cc2ccccc2)nc2ccccc21` was -0.81% (inactive). The value for `CCOc1ccc(NC(=O)COc2ccc(S(=O)(=O)N3CCCC3)cc2)cc1` was -0.08% (inactive); that for `O=C(NC(=O)c1ccccc1N1CCCCC1)Nc1ccc(Br)cc1` was 0.23% (inactive).

On to `N#Cc1cccc(CN2CCC(=O)N(CCO)CC2)c1`, for which the activation is 0.71% (inactive). Regarding `O=S(=O)(NCCCN1CCOCC1)c1ccc(F)c(Cl)c1`, the activation was 1.67% (inactive).

Consider `COc1ccccc1N1CCN(Cc2cc(OC)c3c(c2)OCO3)CC1`, for which the activation was 1.03% (inactive). Next, `CCOc1ccc(N=C2NC(=O)S/C2=C\c2ccc(O)cc2)cc1`: -2.11% (inactive); `COc1cccc(-c2cnc(C(O)c3ccccc3OC)[nH]2)c1` (stereo unspecified): -0.09% (inactive); `CC(C)(C)C1CCC(OC(=O)CCC(=O)Nc2ccccc2)CC1` (stereo unspecified): -1.07% (inactive). As for `C=C1C(C(C)C)N(C)C2=NC(c3ccccc3)CC(=O)N12` (stereo unspecified), the activation is 0.07% (inactive). The value for `O=C(NNC(=O)c1cc(S(=O)(=O)N2CCCCC2)ccc1Cl)c1ccccc1O` was 0.18% (inactive); that for `Cc1ccccc1/[N+]([O-])=C/c1ccncc1` was 0.64% (inactive).

Turning to `Brc1ccc(/C=N/N2CCN(C3c4ccccc4-c4ccccc43)CC2)s1`, the activation is -0.21% (inactive). The value for `C[C@H](NC(=O)C1CCN(S(=O)(=O)c2ccccc2)CC1)C(=O)NCc1ccccc1` was -0.18% (inactive). The value for `CCOC(=O)c1c(-c2ccccc2)oc2ccc(OCC(N)=O)cc12` was -0.6% (inactive). The value for `CCCCc1cc(=O)oc2cc(C)cc(OCc3nn[nH]n3)c12` was 0.29% (inactive). Turning to `CCCCN(C)CCNC(=O)C1CCCN(S(=O)(=O)c2cccc3nsnc23)C1` (stereo unspecified), the activation is 0.58% (inactive).

In the case of `COC(=O)c1cnn2c(C(F)(F)F)cc(-c3ccco3)nc12`, the activation is -0.89% (inactive). Next, `O=C(CCC(=O)c1cccs1)NCc1ccccc1`: -0.16% (inactive); `COc1ccc(S(=O)(=O)NCC(=O)NCc2cc(=O)n(C)c(=O)n2C)cc1F`: -0.18% (inactive); `Nc1nc(SCC(=O)Nc2ccc(Cl)c([N+](=O)[O-])c2)n[nH]1`: 0.36% (inactive).

In the case of `O=S(=O)(NCc1ccccc1Br)c1ccccc1Br`, the activation was -0.25% (inactive). As for `C(=N\n1cnnc1)/c1cccnc1`, the activation was 0.91% (inactive). Next, `COc1ccc(-c2oc3ncn(Cc4ccco4)c(=N)c3c2-c2ccc(OC)cc2)cc1`: -0.27% (inactive). The value for `O=C1c2cccc(OCC(=O)N3N=C(c4cccs4)CC3c3ccc(F)cc3)c2CCN1Cc1ccccc1` (stereo unspecified) was -0.93% (inactive); that for `CSCCC(NC(N)=O)C(=O)N(C)CC(=O)Nc1ccc(C)cc1` (stereo unspecified) was -0.85% (inactive).
